Screening results: PubChem, Broad Institute
An excerpt weighted towards active compounds, which were near 1.2% of everything screened.
miR-122 sensor – blocks miR-122 activity in Huh7 sensor cells. Huh7 miR-122 Renilla luciferase sensor, 48 h; neutral wells = 0, positive control = 100. activation (reporter increase), % at 12.5 µM. 0.3% of 340,000 active;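 active = mean replicate activation score at least 90 and every replicate individually at or above 90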;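 also: higher luciferase means less miR-122 activity so hits act as miR-122 inhibitors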
Statin myotox sup – suppressors of simvastatin-induced myotoxicity in C2C12 myotubes. ATP luminescence, 48 h; scaled: DMSO 0, geranylgeraniol control 100. rescue of ATP level, % at 7.49 µM. 0.78% of 330,000 active. AID 602340;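 active = mean ATP rescue above about 67%, or every replicate alone reaching that limit, limit read from the data, passing the limit was not always enough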;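 also: myotubes were challenged with 10 µM simvastatin during compound exposure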
PglD inh – inhibitors of Campylobacter jejuni PglD acetyltransferase. purified PglD enzyme, DTNB colorimetric CoA detection. inhibition, % at 12.5 µM. 0.098% of 360,000 active. AID 602405; in the data active = inhibition above about 16%, passing the limit was not always enough
NSD2 HMT inh – inhibitors of human histone methyltransferase NSD2; O96028; NSD2 peptide methylation, AlphaScreen, 120 min; inhibition, % at 12.5 µM; 0.54% of 310,000 active; AID 743445; in the data active = inhibition above about 50%
Alpha artifact – interferes with AlphaScreen signal, flagging NSD2 false positives | 9.4% of 1,500 active | AlphaScreen artifact counterscreen, preloaded methylated H4 peptide | shares compounds with NSD2 HMT inh | AC35, µM (doses to about 10 µM), for the others: top-dose activity change, negative = signal loss; call rule not given here
* marks the source's active call; other numbers are inactive results; u = inconclusive; x = no result shown; [ ] = another dose, or the depositor's remark.

SMILES | miR-122 sensor | Statin myotox sup | PglD inh | NSD2 HMT inh | Alpha artifact
Cc1c(N=C2C=CC(=O)c3ccccc32)c(=O)n(-c2ccccc2)n1C | x | x | x | 89* | -8%
CCc1ccccc1NC(=O)CSc1nc2n[nH]c(C)c2c(=N)n1-c1cccc(OC)c1 | -5 | 9 | 4 | 58* | -4%
Cc1cc(=O)oc(C)c1C(=O)OCC(=O)c1ccccc1 | 0 | -3 | -7 | 54* | -5%
O=C(Nc1nc2ccc(S(=O)(=O)N3CCCCC3)cc2s1)C1CCCO1 (configuration not stated) | 70 | x | 6 | -2 | x
C[C@H](NC(=O)C[C@@H]1C[C@@H]2c3cc(NC(=O)c4cccnc4)ccc3O[C@@H]2[C@H](CO)O1)c1ccccc1 | -5[16.7 µM] | 1 | 0 | x | x
O=C1C(Cl)=C(NCCN2CCOCC2)C(=O)c2ccccc21 | 0 | -6 | -4 | 101* | 1%
Cc1noc(C)c1S(=O)(=O)Nc1ccc2c(c1)C(=O)N([C@H](C)CO)C[C@H](C)[C@H](CN(C)C(=O)CCC(F)(F)F)OCCCC[C@@H](C)O2 | 5[16.7 µM] | x | -1 | x | x
CCOc1ccccc1N(CC(=O)NCCc1ccc(OC)c(OC)c1)S(=O)(=O)c1ccccc1 | -6 | 2 | 3 | 55* | 0%
O=c1[nH]c(NCCO)c(N=Cc2ccccc2)c(=O)[nH]1 | 2 | 6 | 2 | 104* | 3%
COc1ccc(C(C)(C)C)cc1S(=O)(=O)N1CCC(C(N)=O)CC1 | 22 | 6 | x | -3 | x
C[C@@H]1CN([C@@H](C)CO)C(=O)c2cccc(NC(=O)C3CCCCC3)c2O[C@@H]1CN(C)S(=O)(=O)c1ccc(Cl)cc1 | -4[16.7 µM] | -11 | 6 | x | x
CC(C)(C)C1CCC2(CC1)C(Nc1cccc(C(F)(F)F)c1)=NC(=S)N2CC#N (configuration not stated) | 4 | 1 | 0 | 64* | 2%
COc1ccc(S(=O)(=O)N[C@@H]2CC[C@@H](CCn3cc(-c4ccccc4F)nn3)O[C@@H]2CO)cc1 | x | 7 | -1 | x | x
CNCc1ccc(OCc2ccccc2)c(OC)c1 | 1 | -1 | -5 | 53* | -1%
Cc1nnc(N/N=C\c2ccc(-c3ccccc3[N+](=O)[O-])o2)n1N | x | x | x | 93* | -8%
CN(CCc1ccccc1)C1CCCN(S(=O)(=O)N(C)C)C1 (configuration not stated) | -1 | -5 | -2 | 53* | -1%
O=C(O)c1cccc(N2C(=O)c3ccc(C(=O)c4cccc([N+](=O)[O-])c4)cc3C2=O)c1 | -4 | 1 | x | 4 | x
CNCCCOc1cccc(OC(C)C)c1 | 1 | x | -10 | 92* | -3%
O=C(NNC(=O)c1ccc(NC(=O)C2CC2)cc1)c1ccc(F)cc1 | -4 | 1 | 3 | 52* | -5%
Cc1c(N2C(=O)CSC2c2ccccc2)c(=O)n(-c2ccccc2)n1C (configuration not stated) | x | x | -1 | -1 | x
COc1ccc(-c2ccc([C@H]3[C@H](C#N)N(C(=O)NC4CCCC4)[C@H]3CO)cc2)cc1 | x | 3 | 1 | x | x
CCc1ccc(S(=O)(=O)Nc2cc(SCC(=O)O)c(O)c3ccccc23)cc1 | 1 | x | x | 113* | -10%
CN(C)c1ccc(C=c2c3ccccc3n3c2c2c([n+]3C)CCCC2)cc1 | -17 | -150 | x | 71* | 4.5µM*
Cc1cc(C)cc(-n2c(C)nc3cc(C(=O)O)ccc32)c1 | x | x | x | 73* | -1%
COC(=O)Cc1[nH]nc2c1C1(C(=O)N(Cc3ccccc3)c3ccccc31)C(C#N)=C(N)O2 (configuration not stated) | -11 | 6 | 2 | 16 | x
SMILES | miR-122 sensor | Statin myotox sup | PglD inh | NSD2 HMT inh | Alpha artifact
CC(=O)Nc1ccc(S(=O)(=O)/N=C2/NC(=O)/C(=C\c3ccco3)S2)cc1 | 7 | x | x | 55* | -7%
O=C(CC1SC2=NCCN2C1=O)Nc1ccccc1 (configuration not stated) | -9 | x | 0 | 115* | -3%
C[C@@H]1CN([C@@H](C)CO)C(=O)c2cc(NC(=O)Nc3ccccc3)ccc2O[C@@H]1CN(C)S(=O)(=O)c1ccccc1 | 5[16.7 µM] | -34 | -1 | x | x
CC(=O)Nc1ccc(S(=O)(=O)NCCSCc2ccc(Cl)cc2Cl)cc1 | 19 | 13 | -1 | 50* | 0%
CC(NC1=CC(=O)c2cccnc2C1=O)C(O)c1ccccc1 (configuration not stated) | 24 | x | x | 114* | 1%
CCN(CC)CCCN(Cc1cc2cc(OC)c(OC)cc2[nH]c1=O)C(=O)Nc1ccccc1 | -3 | -4 | 4 | 51* | 0%
Cc1ccc(NC(=O)CC2=NC(=O)C(CC(=O)Nc3ccccc3F)S2)cc1 (configuration not stated) | 10 | -25 | -2 | 71* | 0%
COCC(=O)Nc1ccc2c(c1)OC[C@@H](C)N(CCC(F)(F)F)C[C@@H](C)[C@H](OC)CN(C)C2=O | x | 0 | 0 | x | x
O=C(Nc1ccc(Cl)cc1)NC1(C(=O)NCCCN2CCOCC2)CCCCC1 | -2 | 3 | -3 | 1 | x
O=C(NC(=S)Nc1ccccc1N1CCCC1)c1ccco1 | 11 | x | 4 | 74* | -4%
O=c1c2cnn(-c3ccccc3)c2nc(-c2ccco2)n1-c1ccccc1 | 1 | -60 | -3 | 115* | -4%
CN1/C(=C\C=C2/SC(=S)NC2=O)C(C)(C)c2ccccc21 | -14 | -47 | x | x | x
COc1ccc(S(=O)(=O)NCc2ccc3c(c2)OCO3)cc1OC | 17 | -2 | 1 | 55* | 2%
Cc1cc(C)n(-c2ncccc2[N+](=O)[O-])n1 | -10 | 5 | 2 | 52* | -7%
C[C@@H]1CN([C@H](C)CO)C(=O)Cc2cc(NC(=O)CCCCCC(=O)Nc3ccccc3N)ccc2O[C@@H]1CN(C)Cc1ccccc1 | 9[16.7 µM] | u | 3 | x | x
CN1CCC/C1=C/C=C1\SC(=S)NC1=O | x | x | x | 53* | 2%
CNc1ccc(Br)cc(C(=O)/C=C/c2cc(OC)ccc2OC)c1=O | -3 | 26 | -3 | 12 | x
CCCNC(=O)Nc1ccc2c(c1)C(=O)N(C)C[C@H](OC)[C@@H](C)CN(CCC)[C@H](C)CO2 | x | -22 | 4 | x | x
O=C(O)Cc1sc(NC2CCCCC2)nc1-c1ccc(Cl)cc1 | 0 | 6 | -3 | 99* | -4%
COCCNC(=O)CN(C(=O)CCC(=O)Nc1ccccn1)c1ccccc1OC | 1 | 1 | -6 | 22 | x
CC1CN(Cc2cc(=O)n3ccsc3n2)CC(C)O1 (configuration not stated) | -7 | x | -4 | 62* | 1%
COc1ccc(NS(=O)(=O)c2cc(NC(=O)c3ccccc3)ccc2N2CCOCC2)cc1 | 6 | 8 | 3 | -4 | x
COc1ccc(CCNc2c([N+](=O)[O-])ncn2C)cc1OC | x | x | 2 | 61* | -3%
CNCc1ccccc1OCc1ccccc1F | -5 | 12 | -3 | 53* | 0%
O=C(O)[C@H]1Cc2ccccc2CN1S(=O)(=O)c1ccc(F)cc1 | -11 | -6 | 3 | 1 | x
C[C@@H]1CN([C@@H](C)CO)C(=O)c2cc(C#C[C@@H](C)O)cnc2O[C@@H]1CN(C)C(=O)Cc1ccncc1 | 14[16.7 µM] | -2 | 8 | x | x
N=C1SCC(=O)N1c1ncc(Cc2cccc(Cl)c2)s1 | -12 | 20 | -2 | 80* | -1%
CCCNC(=O)N1C[C@H](C)[C@H](OC)CN(C)C(=O)c2ccc(NC(C)=O)cc2OC[C@H]1C | -1[16.7 µM] | -7 | x | x | x
